Tests used:
[1] = target: T1, ETS1 (UniProt P14921); assay: ETS1 binding intensity (PBM fluorescence), ETS1 alone (arbitrary fluorescence units); higher = stronger binding; conditions: ETS1 concentration 1 nM; RUNX1 concentration 0 nM
T1 sequence: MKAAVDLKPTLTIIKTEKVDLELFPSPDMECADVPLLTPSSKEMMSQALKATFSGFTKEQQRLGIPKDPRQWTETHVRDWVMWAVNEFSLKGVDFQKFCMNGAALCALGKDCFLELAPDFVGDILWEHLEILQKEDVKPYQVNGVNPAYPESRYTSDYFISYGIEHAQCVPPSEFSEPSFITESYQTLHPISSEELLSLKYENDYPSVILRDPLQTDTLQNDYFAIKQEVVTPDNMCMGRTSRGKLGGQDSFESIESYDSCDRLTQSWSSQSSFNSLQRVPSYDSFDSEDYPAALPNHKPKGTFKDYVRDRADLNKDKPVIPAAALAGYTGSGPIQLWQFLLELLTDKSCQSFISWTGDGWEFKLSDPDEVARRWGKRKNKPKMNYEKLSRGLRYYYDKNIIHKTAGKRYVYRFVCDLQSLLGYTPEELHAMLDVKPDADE

[2] = target: RUNX1 (UniProt Q01196); assay: RUNX1 binding intensity (PBM fluorescence), RUNX1 alone (arbitrary fluorescence units); higher = stronger binding; conditions: RUNX1 concentration 2 nM; ETS1 concentration 0 nM
Experimental: (§1)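 Cooperative gcPBM on 36-bp genomic probes with neighbouring ETS1 and RUNX1 sites. Recombinant human RUNX1 (2 nM) was incubated alone or with ETS1 (25 nM) and detected with anti-RUNX1 antibody plus Alexa488 secondary. Values are medians over 4 replicate spots; the RUNX1+ETS1 data were normalised to the RUNX1-only data. The probes sit in constant array flanks that are not printed.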

[3] = target: T1, ETS1; assay: ETS1 binding intensity (PBM fluorescence) in presence of RUNX1, normalised to ETS1-only experiment (arbitrary fluorescence units); higher = stronger binding; conditions: ETS1 concentration 1 nM; RUNX1 concentration 25 nM
[4] = target: RUNX1 (UniProt Q01196); assay: RUNX1 binding intensity (PBM fluorescence) in presence of ETS1, normalised to RUNX1-only experiment (arbitrary fluorescence units); higher = stronger binding; conditions: RUNX1 concentration 2 nM; ETS1 concentration 25 nM
Experimental: as §1
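Throughout, for RUNX1 binding intensity (PBM fluorescence) in presence of ETS1, normalised to RUNX1-only experiment: Full-length recombinant human ETS1 or RUNX1 bound to double-stranded 36-bp genomic probes on microarrays, detected by protein-specific primary antibody and Alexa488 secondary, spot fluorescence as median of four replicate spots.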
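Throughout, for RUNX1 binding intensity (PBM fluorescence), RUNX1 alone: Full-length recombinant human RUNX1 bound to double-stranded 36-bp genomic probes on a high-density microarray, scored as Alexa488 fluorescence per spot via anti-RUNX1 antibody, median of four replicate spots.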

Chain of RUNX1 (Q01196 whole entry): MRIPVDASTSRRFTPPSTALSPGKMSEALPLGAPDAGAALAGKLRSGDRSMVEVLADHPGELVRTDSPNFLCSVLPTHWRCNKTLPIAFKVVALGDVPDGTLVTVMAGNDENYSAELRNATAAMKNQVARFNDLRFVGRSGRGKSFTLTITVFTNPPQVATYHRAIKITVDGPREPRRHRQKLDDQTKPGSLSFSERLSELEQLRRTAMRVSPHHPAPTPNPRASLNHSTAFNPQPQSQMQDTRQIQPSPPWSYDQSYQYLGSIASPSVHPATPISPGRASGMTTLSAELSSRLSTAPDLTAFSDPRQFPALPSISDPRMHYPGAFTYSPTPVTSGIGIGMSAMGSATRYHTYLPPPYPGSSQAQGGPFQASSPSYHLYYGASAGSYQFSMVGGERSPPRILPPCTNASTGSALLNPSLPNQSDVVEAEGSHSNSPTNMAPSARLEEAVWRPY

Sequence	ETS1 binding intensity [1]	RUNX1 binding intensity [2]	ETS1 binding intensity [3]	RUNX1 binding intensity [4]
GCGCCAGTCACCGTTTCCTGTGGTTTGCTGCCCGCC	1790	1050	3010	2810
GCTCCGCTTCCGGGAGGCGGGGCTTCTGCGGGTTCC	698	737	2520	1710
GTGAGCCTGTAAAGGAAATTGAGGTTATGTGGCTCA	981	694	1770	864
CCCCTCCCTGCTTCCTGTGTGGTGAGGGGTGATCAG	2040	782	2040	1870
TTTCGAGAAAACCGGAAGTGCGTGGTCACGCCCCGC	29400	733	38100	1670
CTCTTCAGCAGGAAATGATGTGGTAAAACAGGGTTA	3000	856	10100	1390
AGCTGCAGTTGGGCAGGAAACCACAATGTCGAAGAC	2490	1320	5770	2400
GTCTTTCACTCCACTTCCGCCCCCACAAAACATACA	2850	6600	3620	6600
CTGCGTTTCCTCTGAGTTTTGCATGTTGAGGTTGGA	462	877	382	1280
TGGGTACTTCCTGTGACAAATCGAGTTGACCACATG	1190	678	2230	1720
AACTAAGTGCAGGGGAAGTTGTGGTTATTTTTTACC	657	1270	3360	1760
CCTACACTTCCCAGAGAACCTAGCGGTTACGCCAAC	401	1340	505	1560
TGCTTCCCGTCCGTGTCGCGGCCCTGCGGTTGGCGG	324	1080	813	3310
CAAGCTGGCAGGAAGCGCGGTGCAACCACAAGAGTC	1870	765	6690	1260
CGTCACTTCCCACGCGACTGCCTGCGGGAAACATGG	550	1150	704	1680
AACATCCGGTTCCCGGTTCTGCCCCCTACCGCAGCT	3190	917	5870	3920
CTACCCTCCCTCTTCCTGTGGTTTCTCAAACATGTC	729	2470	937	5090
CGAGTAGAGATAGCAGGAAGTGGTTTATTCTGAGGT	6000	784	12600	1800
AATCCACCGGAAACACTTAGACGCCGCAACCCCAGT	3660	895	5740	1590
ATGCTAGAAAGCAGGAAGCCACAGACACGCCCCAAC	1180	857	1120	875

Sequence	ETS1 binding intensity [1]	RUNX1 binding intensity [2]	ETS1 binding intensity [3]	RUNX1 binding intensity [4]
GTTCTCAGCTTCCTGTTCACAGAGAAACCTCAGACA	1370	946	1560	1390
TCTGTGACTACGCGGATGTTGTGGGCGGCTACATGC	1000	749	1810	869
GAAATTTCCGCTTTCTTTCTGCAGCAGGAACCGCGG	2670	849	2590	2550
CTCGCCCCATTTCCCGTAAATATCAGCCACAGACCA	546	1350	464	1900
AGATGCAGAACAGGAAGTGGTTTAGAAAGCCACTCT	8980	827	13700	2720
TAAGAAAAACAGTCATCCTGCGGTTTCCATTTGTGA	351	6290	1080	5090
AACGGACCCGGAAGGGGCAGGTCTTGTGGGCGGGTC	814	822	1420	904
AAGAGGAAATAAATACCAGAGTGAACCCACAAACCT	441	892	943	903
TTGTGCTTCCTGCTCATGAGATTGCTAGCGGTTACT	491	803	707	1190
AGGAGCCGGAAGTCCCGCCCACGCACCCCCCGCAGG	5260	857	8270	1770
CAAAGGTTAAATGCAGGATGTGGTTTCTGCAGACTC	2750	922	25400	3990
CTTGTGAAATGTATCCTGTGGTTGCCGGCTGAAGTG	499	848	419	1380
ACCCCAAGCCCAGGATGTGGTTTGGCCACTATTGAG	727	859	4450	2030
ACCCAGGAGGCGGAAGTTGTGGTGAGCCGAGATCGC	4020	862	11600	3150
GGTTCATTTCCTTTTCCTCCTTGTGGTATAAAAGAG	697	1210	985	2890
TTGTCAGATGGCGAAGGAAACCGCGAAATTCGCCAT	608	1270	1270	1050
GAGTTGCTTCCGGCCGTGTTGGTGGTCTGAATTGAG	1590	802	1830	1830
GCCCCGGAAGCTCCTTAAGGAGGACCGTGTGGGTTT	605	746	718	944
CCAAGTGTAAAACGGAAGCTCAACCACGAATCTTAC	1510	800	2960	1100
